Results published in PubChem BioAssay (NCATS).
Results filed as inconclusive are left out. A call without a number means that no potency is given here. Calls of active or inactive are those of the source. Calls come from the whole dose curve; as a rule, active = well fitted curve in the direction sought with a large enough effect; inconclusive = small, poorly fitted or top-dose-only effect, or another doubt; inactive = no such curve, though single readings can be large; an effect the other way counts as inactive or inconclusive.

Columns and labels:
[1] = molecular target: Aldehyde dehydrogenase, mitochondrial (Homo sapiens) (UniProt P05091); assay: qHTS for Inhibitors of the Aldehyde Dehydrogenase Family (ALDH2) Primary screen (AID 2061308); note: nearly all actives have a fitted effect of over 55% in size
[2] = molecular target: Retinaldehyde dehydrogenase 3 (Homo sapiens) (UniProt P47895); assay: qHTS for Inhibitors of the Aldehyde Dehydrogenase Family (ALDH1A3) Primary screen (AID 2061315)

Structure (SMILES)	Potency [1]	Potency [2]
Cc1cc(C2N=C(Nc3nc4ccccc4o3)NC3=C2C(=O)CCC3)n[nH]1 (stereo not given)	inactive	inactive
Cn1cnc(CN=C2NC3=C(C(=O)CCC3)C(c3[nH]ncc3Cl)N2)c1 (stereo not given)	inactive	inactive
Cc1ccc(OCCn2c(CCNC(=O)/C=C/c3cccc(Br)c3)nc3ccccc32)cc1	inactive	inactive
COC(=O)C1CCc2sc(NC(=O)Cc3ccccc3)c(C(=O)Nc3ccc(Cl)cc3)c21 (stereo not given)	inactive	inactive
CC(C)C(OC(=O)CNC(=O)c1ccccc1)C(=O)Nc1cc(C(F)(F)F)ccc1Cl (stereo not given)	inactive	inactive
O=C(Nc1nc(-c2ccccc2)cs1)c1ccncc1NS(=O)(=O)c1cccnc1	inactive	inactive
COC(=O)c1ccccc1NC(=O)c1ccc(C#N)cc1	inactive	inactive
O=C(Nc1ccc(Cl)c(C(F)(F)F)c1)Nc1nnc(-c2cccnc2)s1	inactive	inactive
O=C(NCCc1ccc2c(c1)OCO2)c1cc2sccc2n1Cc1ccccc1	inactive	inactive
CC(C)(C)CNc1ncnc2ccc(-c3ccc(CO)o3)cc12	inactive	inactive
C=C1C(=O)OC2CC3(C)C(O)C(=O)C=C(C)C3CC12 (stereo not given)	inactive	inactive
COc1ccc(C2c3c(ncn(CCCc4ccccc4)c3=N)Oc3ccc4ccccc4c32)cc1OC (stereo not given)	inactive	inactive
CC(=O)Nc1sc2c(c1-c1ccc3nsnc3c1)CCNC2	inactive	inactive
CCC(=O)NC(c1ccc(C)cc1)c1cc([N+](=O)[O-])c2cccnc2c1O (stereo not given)	inactive	inactive
C=C(C)C(=O)OC1CC2(C)OC(=CC2=O)C(=C)CC2OC(=O)C(COC)C12 (stereo not given)	inactive	inactive
O=C(COC(=O)CNC(=O)C1CCCCC1)Nc1ccccc1Cl	inactive	inactive
Cc1ccc(-c2ccc(=O)n(CC(=O)NCCc3ccccn3)n2)cc1	inactive	inactive
Cc1ccc(C)c(SC2CS(=O)(=O)c3ccccc32)c1 (stereo not given)	inactive	inactive

Structure (SMILES)	Potency [1]	Potency [2]
O=S(=O)(Nc1ccc(-c2ccccc2)cc1)c1ccc(NCc2ccc(Br)cc2O)cc1	inactive	inactive
CC(=O)Nc1ccc(S(=O)(=O)N2CCN(c3ccc(C(C)=O)cc3)CC2)cc1	inactive	inactive
CCn1cnc2c(Nc3ccc(CCC(=O)N=C(N)N)cc3)nc(C#N)nc21	inactive	inactive
COc1ccc(NC(=O)c2cnn3c(C)cc(C)nc23)cc1F	inactive	inactive
O=C(Nc1ccccn1)c1sc2ccccc2c1Cl	inactive	inactive
Brc1cnc2nc(SCc3cccnc3)[nH]c2c1	inactive	inactive
CC12CCC3C1C(c1c(cc(O)c(C(=O)c4ccccc4)c1O)O2)C3(C)C (stereo not given)	inactive	inactive
COc1ccc(-c2nnc3n2N=C(c2cc(OC)ccc2OC)CS3)cc1	inactive	inactive
CCCn1c(-c2ccc(F)cc2)nc2c(N3CCCN(Cc4ccccc4)CC3)nc(C)nc21	inactive	inactive
Cc1ccnc(NC(=S)N2CCN(c3cccc(N(C)C)c3)CC2)c1	inactive	inactive
O=C(O)c1ccc(O)c2ncc(N3CCC(N4CCOCC4)C3)cc12 (stereo not given)	inactive	inactive
COc1cccc(C)c1NC(=O)C(OC(=O)CNC(=O)c1ccccc1)c1ccccc1 (stereo not given)	inactive	inactive
O=c1[nH]cnc2c1ncn2[C@H]1CC[C@@H](CO)O1	inactive	inactive
COC(=O)[C@H](O)[C@H]1C(C)(C)[C@H](OC(C)=O)[C@@]2(O)C(=O)[C@]1(C)C1CC[C@]3(C)C(CC(=O)O[C@H]3c3ccoc3)[C@]13O[C@@H]32 (stereo not given in full)	inactive	inactive
Cc1nc(NC2CCCCC2)c2nc(-c3ccccc3)n(CCCN3CCOCC3)c2n1	inactive	inactive
Cn1c2cc(Br)sc2c2cnn(Cc3ccc(F)cc3)c(=O)c21	inactive	inactive
O=C(OCC#CCSc1nnc(-c2cccc3ccccc23)o1)c1ccc(OC(F)(F)F)cc1	inactive	inactive
